# Experimental data reported in PubChem BioAssay (NCATS).
# Inconclusive results are not listed. Values without a mark were called inactive. Calls come from the whole dose curve; as a rule, active = well fitted activation curve with a large enough effect; inconclusive = small, poorly fitted or top-dose-only effect; inactive = no such curve, though single readings can be large or run the other way.
# Molecular target: Cellular tumor antigen p53 (Homo sapiens) (UniProt P04637)
# Assay: Primary qHTS for small molecule compounds that upregulate eGFP-tagged delta133p53alpha (in N-terminal) cells. (AID 2060322);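 note: series mostly up to about 56 µM; 0% = DMSO vehicle and 100% = reference activator; nearly all actives have a fitted effect of over 75% in size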
# Conditions: NCI-H358 eGFP-delta133p53alpha fluorescence, 24 h; activation: active compounds read high
# In short: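 NCI-H358 cells pre-induced 24 h with 10 ng/ml doxycycline to express N-terminal eGFP-delta133p53alpha, then dosed 24 h at 37C without doxycycline; fixed, Hoechst-stained, GFP intensity by laser scanning cytometry, normalized to DMSO (0%) and 57.5 uM 5-azacytidine (100%).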
# Sequence of Cellular tumor antigen p53 (Homo sapiens) (P04637 whole entry, looked up): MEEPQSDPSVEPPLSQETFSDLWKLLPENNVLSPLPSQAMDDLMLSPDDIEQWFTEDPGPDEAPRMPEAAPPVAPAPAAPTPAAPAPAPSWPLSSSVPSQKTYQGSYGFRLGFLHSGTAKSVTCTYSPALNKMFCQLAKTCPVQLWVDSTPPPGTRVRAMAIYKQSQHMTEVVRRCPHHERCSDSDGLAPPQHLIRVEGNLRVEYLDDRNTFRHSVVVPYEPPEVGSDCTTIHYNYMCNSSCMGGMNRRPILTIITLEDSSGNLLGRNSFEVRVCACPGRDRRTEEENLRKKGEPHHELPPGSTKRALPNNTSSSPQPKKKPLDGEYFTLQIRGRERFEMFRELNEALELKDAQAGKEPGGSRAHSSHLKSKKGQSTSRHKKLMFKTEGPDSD
row,SMILES,activation [%]
1,CC(=O)O[C@H]1CC[C@H](C)[C@@]2(C)[C@H](OC(C)=O)c3c(C)coc3C(=O)[C@H]12,-3.82
2,CCOc1ccc(S(=O)(=O)N2CCCCCC2)c2ccccc12,-13.7
3,O=C(NCc1ccccc1-c1ccccc1C(=O)NCCc1ccccn1)OCc1ccccc1,1
4,CC(=O)O[C@H]1CC(C)(C)CC2[C@@]13[C@H](O)C[C@]1(C)[C@@]2(CCC2[C@@]4(C)CC[C@H](O[C@@H]5OC[C@H](O[C@@H]6O[C@H](CO)[C@@H](O)[C@H](O)[C@H]6O[C@@H]6OC[C@@H](O)[C@H](O)[C@H]6O)[C@H](O)[C@H]5O[C@@H]5O[C@H](CO)[C@@H](O)[C@H](O)[C@H]5O)C(C)(C)C4CC[C@]21C)O[C@@H]3O (stereo not given in full),-7.63
5,CC(=O)C1(C)CCC2C3C=C(C)C4=CC(=O)CCC4(C)C3CCC21C (stereo not given),-17
6,O=C1CC[C@H](C(=O)N2CCCCC2)N1,-6.33
7,C=C1CCC(OC(C)=O)C2(C)CC3OC(=O)C(C)=C3CC12 (stereo not given),-0.763
8,CC(C)C1C(OC(=O)/C=C/c2ccccc2)CC2(C)OC2CCC2(C)OC2C1O (stereo not given),-0.763
9,CC(=O)O[C@@H]1[C@@H](OC(=O)/C=C/c2ccccc2)[C@@H](OC(C)=O)[C@H](O[C@H]2[C@@H]3C=CO[C@@H](O[C@@H]4O[C@H](CO)[C@@H](O)[C@H](O)[C@H]4O)[C@@H]3[C@@]3(CO)O[C@@H]23)O[C@H]1C,-12.2
10,CC(=O)O[C@@H]1[C@H](O[C@@H]2O[C@@H](CO)[C@H](O)[C@H]2O)[C@@H](O[C@@H]2O[C@@H](C)[C@H](O[C@@H]3OC[C@@H](O)[C@H](O)[C@H]3O)[C@@H](O)[C@H]2O)[C@H](OC(=O)[C@]23CCC(C)(C)C[C@H]2C2=CCC4[C@@]5(C)CC[C@H](O[C@@H]6O[C@H](C(=O)O)[C@@H](O)[C@H](O)[C@H]6O[C@@H]6O[C@H](CO)[C@H](O)[C@H](O)[C@H]6O)[C@@](C)(C=O)C5CC[C@@]4(C)[C@]2(C)C[C@H]3O)O[C@@H]1C (stereo not given in full),0.893
